In PubChem BioAssay AID1117319 (Southern Research Institute, 2015):
Values joined by “and” are separate entries in the source; they are usually repeats but may differ in a detail not shown here. Identical values can stand only once. About 1,500 (0.58%) of roughly 260,000 compounds were called active. About 5% were inconclusive and are not listed.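 How the source made its calls: active means inhibition above a set limit at one or more doses, reproduced on every date tested; inconclusive means results disagree between test dates, or hit never tested in dose response; inactive means the rest.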 The list is a sample of the results. Potency and affinity values are given separately.

The molecules below were run against Virion infectivity factor (Human immunodeficiency virus type 1 group M subtype B (isolate BH10)) + Virion infectivity factor (Human immunodeficiency virus type 1 group M subtype B (isolate BRU/LAI)) + Virion infectivity factor (Human immunodeficiency virus type 1 group M subtype B (isolate PCV12)) + Virion infectivity factor (Human immunodeficiency virus type 1 group M subtype B (isolate HXB2)) + DNA dC->dU-editing enzyme APOBEC-3G (Homo sapiens) (UniProt P69720+P69721+P69722+P69723+Q9HC16) (assay: HIV-1 Vif–A3G interaction blockers – biochemical, TR-FRET, GST-Vif 1-94, biotin-A3G peptide, dose response retest, primary screen (AID 1117319;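 further: Vif residues 1-94 fused to GST binding biotinylated APOBEC3G peptide 110-148; 0% = full assay without inhibitor and 100% = GST in place of GST-Vif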)). Settings: TR-FRET GST-Vif / biotin-A3G peptide binding; active compounds read high.

inhibition, inactive:
O=C(COC(=O)CNC(=O)c1ccc(Br)o1)Nc1ccccc1OC(F)F 6.47%
CCOC(=O)COc1nc(-c2ccc(C)cc2)cc(-c2ccco2)c1C#N -6.28%
CCOC(=O)COc1nc(-c2ccccc2)cc(-c2ccco2)c1C#N 4.55%
Cc1cccc(CC(Cc2nc3ccccc3[nH]2)c2nc3ccccc3[nH]2)c1 (centres undefined) 10.6%
Cc1ccc2c(Cl)cc(Cl)c(OCC(=O)Nc3cccc(S(N)(=O)=O)c3)c2n1 -2.21%
Cc1ccc(-c2cc(C(=O)N/N=C/C(Br)=C/c3ccccc3)n[nH]2)o1 27.2%
O=C(N/N=C/C(Br)=C\c1ccccc1)c1ccco1 8.5%
CCOc1ccc(S(=O)(=O)Nc2cccc(C(=O)N3CCN(c4ccccc4O)CC3)c2)cc1 4.44%
COC(=O)/C(=N/Nc1ccccc1OC)N1CCCc2ccccc21 14.5%
COC(=O)/C(=N/Nc1cccc(C)c1)N1CCCc2ccccc21 24.9%
O=C(NCCc1ccccc1)C1CCN(S(=O)(=O)c2cccc3nsnc23)CC1 -0.39%
N#C/C(=C/c1ccc(N2CCCCCC2)o1)c1ccc(F)cc1 5.86%
N#C/C(=C/c1ccc(N2CCCCCC2)o1)c1ccc(Cl)cc1 17.8%
Cc1ccc(/C=C/C(=O)NCCCn2ccnc2)cc1 -9.33%
O=[N+]([O-])c1c(Nc2ccccn2)cc(Cl)c2nonc12 10.6%
CN(C)c1cc(Nc2cccc(O)c2)c([N+](=O)[O-])c2nonc12 -10.7%
CC(=O)Nc1ccc(Nc2cc(N(C)C)c3nonc3c2[N+](=O)[O-])cc1 0.25%
O=[N+]([O-])c1c(Nc2ccccc2O)ccc2nonc12 1.82%
CC(C)CC(=O)Nc1ccnn1C1CCN(C(=O)c2ccccc2F)CC1 -2.89%
CCOC(=O)c1c(/N=C/N(C)C)sc(C)c1C -7.57%
O=C(CCCN1C(=O)c2ccccc2C1=O)N1CCc2ccccc2C1 -3.95%
CN1CCN(C(=O)CN2C(=O)CC(C)(C)S(=O)(=O)c3ccccc32)CC1 -1.94%
O=C(NCCc1ccccc1Cl)c1cc(COc2ccc(F)cc2F)on1 2.92%
O=C(COc1ccc(-c2nnco2)cc1)Nc1ccc(F)c(Cl)c1 -11.6%
CCNC(=O)c1cc2c(=O)n3cccc(C)c3nc2n(CCc2ccccc2)c1=N -4.24%
N=c1c(C(=O)NCc2ccco2)cc2c(=O)n3ccccc3nc2n1CCc1ccccc1 19.6%
CCOc1cc(N2CCOCC2)c(OCC)cc1NS(=O)(=O)c1ccc2c(c1)CC(=O)N2 9.5%
CCOc1cc(N2CCOCC2)c(OCC)cc1NC(=O)CSc1ncccn1 -9.38%
CCOc1cc(N2CCOCC2)c(OCC)cc1NC(=O)C(C)C 32.2%
CCOc1cc(N2CCOCC2)c(OCC)cc1NC(=O)C(C)(C)C 31%
CCOc1cc(N2CCOCC2)c(OCC)cc1NC(=O)CSc1nc(N)cc(=O)[nH]1 -6.18%
CCN(CC)S(=O)(=O)c1ccc(N2CCOCC2)c(NS(=O)(=O)c2ccc(Cl)s2)c1 7%
CC1CCCC(C)N1C(=O)COc1cccc(Oc2ccccc2)c1 (centres undefined) -6.13%
O=C(Oc1cc(-c2ccccc2)no1)c1cccc(C(F)(F)F)c1 12%
CCCN(CC(=O)Nc1ccccc1C)C(=O)c1ccc(C)c(S(=O)(=O)N2CCCCC2)c1 -7.29%
COc1ccc(C(=O)NCc2cccnc2)cc1Br 7.76%
COC(=O)C(=C/C=C/c1ccco1)C(=O)OC 32.7%
Cn1nnc(NC(=O)/C=C/c2ccco2)n1 11.5%
CCCCN1C(=O)NC(NC(=O)c2ccco2)(C(F)(F)F)C1=O (centres undefined) -1.08%
CCCCn1c(N)c(N(CC)C(=O)/C=C/c2ccco2)c(=O)[nH]c1=O -7.61%
CC1Cc2c([nH]c3ccccc23)C(=O)N1 (centres undefined) 0.31%
COc1c2ccoc2c(OC(C)=O)c2oc(C)cc(=O)c12 0.13%
COC(=O)Cn1cnc2c1c(=O)n(C)c(=O)n2C 1.38%
Cc1csc(NC(=O)C2CCCCN2S(=O)(=O)c2ccccc2)n1 (centres undefined) 1.7%
CCc1nnc(SCC(=O)Nc2ccc(C(C)=O)cc2)nc1CC 2.81%
CC(=O)c1ccc(NC(=O)CSc2ccc(-c3ccco3)nn2)cc1 -1.56%
Cc1ccc(NC(=O)CSc2nnc(-c3ccco3)c(-c3ccco3)n2)cc1 25.5%
COc1cccc(NC(=O)CSc2nc(N)cc(N)n2)c1 3.65%
COc1cccc(NC(=O)CSc2ccc(-c3ccco3)nn2)c1 3.97%
O=C(CSc1n[nH]c(-c2ccco2)n1)Nc1ccccc1 5.48%
COc1ccc(CCNC(=O)COC(=O)/C=C/c2ccc(OCC#N)c(OC)c2)cc1OC 5.39%
CC(=O)Nc1ccc(NC(=O)Cn2ccc([N+](=O)[O-])n2)cc1 11.7%
COc1cccc(C2CC(c3cccs3)=NN2C(=O)CSC2=NN3CCCC(=O)N=C3S2)c1OC (centres undefined) 0.81%
O=C(c1ccco1)N1CCN(Cc2cc(=O)c(OCc3cccc(F)c3)co2)CC1 -1.67%
O=[N+]([O-])c1ccc(-c2nc(=S)c3c(o2)CCCC3)cc1 0.66%
S=c1nc(-c2ccccc2)oc2c1CCCC2 2.15%
Cc1nc2oc3ccccc3c(=O)c2cc1C(=O)O -10.2%
Cc1ccc(C)c(N2CCN(S(=O)(=O)c3ccc4c(c3)CCC(=O)N4)CC2)c1 24.6%
COc1ccc(C(=O)COC(=O)CNC(=O)c2ccc(Cl)cc2Cl)c(OC)c1 3.17%
Cc1cc(C)cc(NC(=O)CSCc2cnn(-c3ccccc3)c2-n2cccc2)c1 -0.62%
CCOc1ccc(NC(=O)CSCc2cnn(-c3ccccc3)c2-n2cccc2)cc1 -1.2%
Cc1cc2ccccc2n1CCNC(=O)C1CCCC1 23.5%
O=C(NCCn1ccc2ccccc21)C1CCCCC1 -2.31%
CC(C)CC(=O)NCc1ccc2[nH]c3c(c2c1)CCCC3 5.99%
O=C(CCN1CCC(c2ccc(Cl)s2)=N1)c1ccc(Cl)s1 -2.16%
CC(=O)NCC(=O)NC(Cc1ccccc1)C(N)=O (centres undefined) 18.9%
COc1cc(/C=C(\C#N)C(=O)N2CCOCC2)cc(Br)c1O -3.89%
NC(=O)/C(=C\c1ccco1)NC(=O)c1ccco1 13.1%
CC(=C\C(=O)O)/C(=C/c1ccco1)C(=O)O 29.9%
Cc1ccc2sc(N(CCCN(C)C)C(=O)c3ccc(S(=O)(=O)N4CCOCC4)cc3)nc2c1C 7.87%
CCOc1ccccc1CNc1ccc(O)cc1 -1.14%
O=C(O)c1ccc(CNCc2cccc(OCc3ccc(F)cc3)c2)cc1 -2.79%
COc1cc(CNC(C)(C)CO)cc(Br)c1OCc1ccccc1 14.2%
CCOc1cccc(CNn2cnnc2)c1OCc1ccccc1Cl 3.09%
O=[N+]([O-])c1ccc(COc2cccc(CNc3ccc(F)cc3)c2)cc1 26.4%
Fc1cccc(COc2ccccc2CNc2ccccc2)c1 8.86%
C=CCOc1c(CNc2ccc(C(=O)O)cc2)cccc1OCC 5.17%
CCOc1cc(CNc2ccccc2)cc(Br)c1OCc1ccc(F)cc1 -2.02%
O=C(c1cccn2c(=O)c3ccccc3nc12)N1CCN(Cc2ccc3c(c2)OCO3)CC1 3%
CN(C)CCn1cnc2c(c1=N)C(c1ccccc1)c1ccc3ccccc3c1O2 (centres undefined) -7.72%
CC1(C)Cc2ccccc2C(C(=O)c2ccccc2)=N1 -10.3%
CCOC(=O)c1cc2sccc2n1CC(=O)N1CCCc2ccccc21 -4.99%
CCN1CCN(CC(=O)N2N=C(c3cccs3)CC2c2ccc(C)cc2)C(=O)C1=O (centres undefined) 1.42%
Cc1csc(NC(=O)COc2ccc3c(C)cc(=O)oc3c2)n1 -13.9%
Cc1cccc(N2CCN(C(=O)CCNS(=O)(=O)c3ccc4c(c3)CCC(=O)N4)CC2)c1C -0.88%
CC(=O)c1ccc(N2CCN(C(=O)c3cc(C)on3)CC2)cc1 11.8%
CC(c1cccs1)N(C)Cc1nc(CCc2ccccc2)no1 (centres undefined) 2.69%
CN1C(=O)[C@H]2[C@@H](c3ccc(C(F)(F)F)cc3)N[C@]3(CCCN(CC4CCCCC4)C3=O)[C@H]2C1=O 2.73%
CCN(CC(=O)NC1CCS(=O)(=O)C1)C(=O)C(c1ccccc1)c1ccccc1 (centres undefined) 1.78% and 11.2%
CC(=O)N1CCN(S(=O)(=O)c2cccc(C(=O)NNC(=O)COc3c(C)cccc3C)c2)CC1 -12.3%
N#CCN1C(=O)C(=O)N(Cc2cccc(C(F)(F)F)c2)C1=O -1.35%
CC(NC(=O)c1ccccc1[N+](=O)[O-])C1CC2CCC1C2 (centres undefined) 1.73%
O=C(Nn1cnc2ccccc2c1=O)c1ccc([N+](=O)[O-])cc1 -7.54%
c1ccc(CNn2nnnc2-c2ccccc2)cc1 1.36%
